57 molecules from PubChem BioAssay AID1529 (NMMLSC, 2009) can be followed below.

Among all 290,000 compounds or so, about 4,200 (1.4%) were called active. For the sample, actives were picked, then their nearest neighbours and some compounds at random. Values without a mark were called inactive.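 How the source made its calls: active means binding response more than 3 SD above or below the average of its plate-row segment, actives on both sides; inconclusive means wells at one plate position flagged as instrument error; inactive means the rest.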

For the experiment, the target named is Mitogen-activated protein kinase kinase kinase 3 (Homo sapiens) (UniProt Q99759). Briefly: compounds raising or lowering MEK5 association with MEKK3 PB1 – biochemical, wildtype MEKK3, multiplex bead flow cytometry, Alexa488-MEK5, primary screen (AID 1529).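 Further: Alexa488 bead fluorescence after subtracting the streptavidin-only scavenger bead signal.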 Particulars: bead-based flow cytometry, Alexa488-MEK5 binding to MEKK3; at 10 µM; actives lie on both sides; 0 = blocked by unlabeled MEK5, 100 = vehicle. A general note: Flow cytometry measures light scatter and fluorescence of single cells or particles in a stream.
Mitogen-activated protein kinase kinase kinase 3 (Homo sapiens), sequence (Q99759 whole entry, looked up): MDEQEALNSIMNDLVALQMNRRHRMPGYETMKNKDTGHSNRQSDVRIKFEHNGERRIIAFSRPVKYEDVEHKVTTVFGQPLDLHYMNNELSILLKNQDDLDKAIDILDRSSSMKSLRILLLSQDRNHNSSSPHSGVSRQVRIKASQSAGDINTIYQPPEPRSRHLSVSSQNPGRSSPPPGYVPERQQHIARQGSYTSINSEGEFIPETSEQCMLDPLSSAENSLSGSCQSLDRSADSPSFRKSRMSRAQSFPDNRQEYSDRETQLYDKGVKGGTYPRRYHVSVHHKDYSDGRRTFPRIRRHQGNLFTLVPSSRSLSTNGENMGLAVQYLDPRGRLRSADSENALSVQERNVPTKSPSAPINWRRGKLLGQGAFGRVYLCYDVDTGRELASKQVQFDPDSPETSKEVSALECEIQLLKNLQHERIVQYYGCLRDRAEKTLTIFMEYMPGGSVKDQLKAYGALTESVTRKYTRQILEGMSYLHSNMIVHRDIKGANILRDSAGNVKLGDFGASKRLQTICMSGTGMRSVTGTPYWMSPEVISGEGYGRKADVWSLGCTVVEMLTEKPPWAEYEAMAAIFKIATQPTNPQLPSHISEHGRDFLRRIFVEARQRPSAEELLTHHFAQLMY
For `CC1CCCC(C)N1C(=O)CSc1nnnn1C1CCCC1` (configuration not stated), the binding response (% of control) is 101%. Under `COc1cc(/C=N/NC(=O)CNC(=O)c2ccncc2)ccc1OC(C)=O` stands 105%. `CCNS(=O)(=O)c1ccc(CCC(=O)N2CCN(c3cc(Cl)ccc3C)CC2)cc1`: the binding response (% of control) is 103%. The value for `CSCC[C@H](NC(=O)CCCn1nnc2ccccc2c1=O)C(=O)O` was 137% (active); that for `O=C(CSc1ccc(C(F)(F)F)cc1[N+](=O)[O-])NCCOc1ccccc1` was 94%. Under `COc1ccc(Cl)cc1NC(=O)CNc1ccccc1F` stands 104%; under `CCOCCCN(C)C1CCN(C(=O)c2oc3ccccc3c2NC(=O)COc2cccc(C)c2)CC1`, 105%.

For the molecule `COc1ccc(NC(=O)Cn2nnc(C(=O)NCCc3ccc(OC)c(OC)c3)c2N)cc1`, the binding response (% of control) was 2% [inhibitor] (active). The value for `CC1CCN(C2=NC(=O)/C(=C/c3ccc(O)cc3)S2)CC1` was 100%; that for `Cc1ccc(NC(=O)Cc2nnc(SCC(=O)Nc3nncs3)n2C)cc1` was 97%; that for `CC1CN(C(=O)c2ccccc2NS(=O)(=O)c2cccc([N+](=O)[O-])c2)CC(C)O1` (configuration not stated) was 131% (active). The value for `Cc1ccc(-c2noc(CSc3nnc(-c4ccncc4)n3-c3ccc(F)cc3)n2)cc1` was 106%; that for `COc1ccc(C(=O)COC(=O)CNC(=O)c2cccs2)cc1Br` was 99%; that for `Cc1cc(C)nc(NS(=O)(=O)c2ccc(N3C(=O)C4CCCCC4C3=O)cc2)n1` (configuration not stated) was 101%. Consider `c1ccc(-c2cc(N3CCCCC3)c3ccccc3n2)cc1`, for which the binding response (% of control) is 100%.

For `Cc1nc(-c2ccc(Cl)cc2)sc1C1(C)CC(c2ccc(Br)cc2)=NO1` (configuration not stated), the binding response (% of control) was 100%. Consider `Cc1cc(=O)oc2c3c(cc(OCC(=O)N[C@H](C(=O)O)c4ccccc4)c12)OC(C)(C)CC3`, for which the binding response (% of control) was 97%. As for `CC(=O)Nc1cccc(Oc2cc(C#N)c(C#N)cc2N2CCOCC2)c1`, the binding response (% of control) was 97%.

As to `CSc1ncccc1C(=O)NC1CCCCCC1`, the binding response (% of control) is 102%. Under `O=c1c2c(-c3ccccc3)ccnc2[nH]n1-c1ccccc1` stands 109%. The value for `COC(=O)[C@@H]1CC(O)CN1C(=O)C12CC3CC(CC(C3)C1)C2` (some centres not stated) was 96%; that for `CCOc1ccc(NC(=O)Nc2cc(C)ccc2OC)cc1` was 71% [inhibitor] (active); that for `Cc1nnc(NC(=O)C(c2ccccc2)c2ccccc2)s1` was 98%.

For the molecule `NC(=O)C1CCN(C(=O)CC2C(=O)NCCN2Cc2cccc(Oc3ccccc3)c2)CC1` (configuration not stated), the binding response (% of control) was 101%. The value for `C=CCn1c(-c2ccc3[nH]c(C)c(C)c3c2)n[nH]c1=S` was 105%. The value for `C=CCC1(C(=O)N(C)Cc2ccccc2)CCN(C(=O)OC(C)(C)C)CC1` was 97%; that for `O=C(COC(=O)c1ccccc1)Nc1cccc(S(=O)(=O)N2CCOCC2)c1` was 104%; that for `Cc1ccc(C(=O)N2CCC(n3nccc3NC(=O)Nc3cccc(F)c3)CC2)cn1` was 96%. Consider `CC(=O)NCCNC(=O)c1cc(-c2cccc3ccccc23)nc2ccccc12`, for which the binding response (% of control) was 102%. On to `COc1ccccc1N1CCN(c2nc(C)cc(=O)[nH]2)CC1`, for which the binding response (% of control) was 104%. As to `COc1ccccc1N(CC(=O)N/N=C(\C)c1ccccc1O)S(=O)(=O)c1ccc(C)cc1`, the binding response (% of control) was 102%.

With `CC(C)CC(=O)NC(=S)Nc1cc(C(=O)O)ccc1Cl`, the binding response (% of control) was 132% (active). In the case of `Cc1ccc(-n2c(SCC(=O)N3c4ccccc4Sc4ccccc43)nnc2-c2ccncc2)cc1`, the binding response (% of control) is 97%.

Turning to `Cc1cccc(OCCNC(=O)CSc2ccc(C(F)(F)F)cc2[N+](=O)[O-])c1`, the binding response (% of control) is 133% (active).

On to `COc1ccc(CNc2ncnc3ccccc23)cc1`, for which the binding response (% of control) was 100%. In the case of `COc1ccc(C2CC(=O)Nc3cc(C)c(C)cc32)c(OC)c1OC` (configuration not stated), the binding response (% of control) is 0% [inhibitor] (active). Turning to `Cc1ccc(O)c(/C=N/NC(=O)COc2ccc3c(C)cc(=O)oc3c2)c1`, the binding response (% of control) was 99%. The value for `C/C(=N\Nc1ncc(Cl)cc1Cl)c1cccs1` was 103%; that for `COc1ccc(C(=O)NNC(=S)NC(=O)c2ccccc2)cc1` was 101%; that for `COc1ccc(-c2csc(Nc3ccc(O)cc3)n2)cc1` was 95%. With `Cc1ccc(OC(=O)CCC(=O)Nc2ccc(Br)cc2)cc1`, the binding response (% of control) was 94%.

Take `COC(=O)CCCC1=CC2=CC(=O)C(C)(OC(=O)c3cccs3)C(=O)C2=CN1CC1CC1` (configuration not stated): the binding response (% of control) is 93%. The value for `Cc1nnc(SCC(=O)Nc2ccc(S(=O)(=O)Nc3ccc(Cl)nn3)cc2)s1` was 99%; that for `CCCc1ccc(OCCNC(=O)c2ccco2)cc1` was 101%. The value for `O=C(NCC1CC1)c1onc(CSc2ccccc2)c1C(=O)NCC1CC1` was 97%. Turning to `CCc1ccc2nc(Nc3ncc(C(C)=O)c(C)n3)nc(C)c2c1`, the binding response (% of control) is 49% [inhibitor] (active).

For `COc1ccc(C(=O)NCc2nnc(SCC(=O)NC3=NCCS3)n2C)cc1`, the binding response (% of control) was 71% [inhibitor] (active).

Turning to `COc1ccc(CNC(=O)C2CCN(S(C)(=O)=O)CC2)cc1`, the binding response (% of control) was 39% [inhibitor] (active). Under `COc1ccc(NC(=O)N2CCCC(C(=O)Nc3ccccc3OC)C2)cc1` (configuration not stated) stands 100%; under `CCOc1ccc(CN2CCN(Cc3c[nH]c4ccccc34)CC2)cc1`, 99%; under `CCCC/S(C)=N/S(=O)(=O)c1ccc(C)cc1` (configuration not stated), 100%. On to `COc1cccc(OC)c1C(=O)Nc1ccc2c(c1)n(C)c(=O)n2C`, for which the binding response (% of control) was 109%.

`Cc1onc(-c2ccccc2)c1C(=O)NNC(=S)NC(=O)c1ccc(F)cc1`: the binding response (% of control) was 98%.

Take `CCOc1cc(C2C(C(=O)OC)=CN(C3CCCC3)C=C2C(=O)OC)cc(Br)c1O`: the binding response (% of control) was 80% [inhibitor] (active). With `CCCN(CCC)c1nc2c(C)cccn2c(=O)c1/C=C1/SC(=S)N(Cc2ccco2)C1=O`, the binding response (% of control) is 32% [inhibitor] (active).

Turning to `O=C(N/N=C/c1cccc([N+](=O)[O-])c1)c1ccncc1`, the binding response (% of control) is 107%. Under `COc1ccc(N2CCN(C(=O)c3cccs3)CC2)cc1` stands 97%.
